From PubChem BioAssay AID1117361 (Southern Research Institute, 2015)
In all, about 3,600 compounds went through this assay and about 900 (25%) were called active. Only a sample is shown. Entries with a potency or affinity are not part of this list. A number with no mark means an inactive call. How the calls were made is not given here.

target: Protein Tat (Human immunodeficiency virus type 1 group M subtype B (isolate HXB2)) (UniProt P04608); assay: inhibitors of Tat binding to TAR RNA, dose response, counter-screen for Vif-APOBEC3G degradation inhibitor project, biochemical, fluorescence polarization, FAM-labeled TAR RNA (AID 1117361); conditions: outcome: dose series up to 100 µM unless noted; series mostly up to 100 µM; inhibition: at the top concentration

SMILES	inhibition	outcome
CCOC(=O)c1ccccc1NC(=O)CSc1nccn1C	4.77%	–
O=[N+]([O-])c1ccc(N2CCN(c3ccc(Cl)nn3)CC2)c(Cl)c1	2.73%	–
CCc1ccc(C(=O)Nc2cccnc2Oc2ccc(Cl)cc2)cc1	–	inactive
Cc1cc(C)cc(OCC(=O)NNC(=O)CN2C(=O)c3ccccc3C2=O)c1	–	inactive
CC1=CC(C)(C)Nc2ccc(OC(=O)c3cccnc3)cc21	11.5%	–
O=C(Nc1ccccc1[N+](=O)[O-])C1C(c2ccccc2)=C1c1ccccc1	0.68%	–
Cc1ccc(C(=O)NNS(=O)(=O)c2ccccc2[N+](=O)[O-])cc1	9.07%	–
O=C(COc1cccc2cccnc12)N1CCc2ccccc2C1	8.87%	–
O=C(NN=C1CCCCCC1)c1cccnc1	–	inactive
Cc1cc(C)n(CC(=O)NNC(=O)c2ccc(NC(=O)CC#N)cc2)n1	–	inactive
CN(CCOCCOc1ccc2ccccc2c1)Cc1ccccc1	–	inactive
Cc1c(C(=O)Nc2ccncc2)oc2c1C(=O)CC(C)(C)C2	9.46%	–
CC(C(=O)Nc1ccc(F)c(F)c1F)N1CCCCCC1 (stereo not given)	6.82%	–
CCOC(=O)/C(C#N)=C/c1c(OCC)n(CC)c2ccccc12	–	inactive
COC1=CC(=O)c2c(ccc3ncnc(N)c23)C1=O	–	inactive
CCOC(=O)c1cc(-c2ccccc2)n(CC(=O)O)c1C	1.35%	–
CC(C)n1c(CCC(=O)O)ccc1-c1ccccc1	18.2%	–
Cc1c(CN2CCC(CO)(Cc3cccc(C(F)(F)F)c3)CC2)c2ccccc2n1C	3.3%	–
CCOc1ccc(-n2cnnn2)cc1S(=O)(=O)NCCc1ccc(OC)c(OC)c1	–	inactive
O=C(CSc1nccc(=O)[nH]1)Nc1ccc2c(c1)OCCO2	–	inactive
Cc1nc(NC(=O)CN2CCOCC2)sc1-c1ccccc1	0.68%	–
C=CCn1c(N2CCCCCC2)nc2c1c(=O)[nH]c(=O)n2C	10.4% [at 50 µM]	–
Cc1ccc2[nH]c(=O)c(C3C(C#N)=C(N)Oc4c3ccc3cccnc43)cc2c1 (stereo not given)	3.01%	–
CC(=O)OC(C)C1C2=C(C(=O)CC1(C)O)C(=O)c1c(ccc(-c3ccc4c(c3O)C(=O)C3=C(C4=O)C(C(C)OC(C)=O)C(C)(O)CC3=O)c1O)C2=O (stereo not given)	–	inactive

SMILES	inhibition	outcome
CCNC(=O)C1CC(=O)N(Cc2ccc(F)cc2)C(=Nc2ccc(OC)cc2)S1 (stereo not given)	–	inactive
N#C/C(C(=O)N1CCOCC1)=C1/SC(Cc2ccccc2)C(=O)N1c1ccccc1 (stereo not given)	6.08%	–
CCc1ccc(N/C(SCc2cccc(F)c2)=C(/C#N)C(=O)NCc2ccco2)cc1	8.19%	–
CCOc1ccc2[nH]c(=O)c(CN(Cc3nnnn3Cc3ccco3)C3CCCCC3)cc2c1	–	inactive
CCN(Cc1ccccc1)Cc1nnnn1Cc1ccccc1	–	inactive
Cc1ccc2[nH]c(=O)c(CN(Cc3cccs3)Cc3nnnn3Cc3ccccc3)cc2c1	20.5%	–
Cc1ccc2nsnc2c1S(=O)(=O)N(Cc1ccco1)Cc1cc2cccc(C)c2[nH]c1=O	1.36%	–
Cc1ccc(-n2ncc(C#N)c2/N=C/N2CCCCCC2)cc1	4.05%	–
O=C1OCCC1Sc1nc2ccccc2n1Cc1ccccc1 (stereo not given)	–	inactive
Cn1c(=O)oc2cc(S(=O)(=O)Nc3cccc(C(=O)O)c3)ccc21	8.19%	–
CCOC(=O)c1ccc(NS(=O)(=O)c2ccc3oc(=O)[nH]c3c2)cc1	–	inactive
COC(=O)c1sc(NC(=O)c2ccc(Cn3cc(Cl)cn3)o2)c(C#N)c1C	25%	–
CCOc1ccc(/C=C2\SC(=S)N(CCC(=O)O)C2=O)cc1	0.82%	–
Cc1ccc(OCCSc2nnc(-c3ccncc3)n2C)cc1	2.73%	–
CC(Oc1cccc2cccnc12)C(=O)N/N=C/c1ccc2c(c1)OCO2 (stereo not given)	4.12%	–
COc1cc(NC(=O)c2noc3c2CCC3)c(OC)cc1Cl	2.34%	–
O=C(c1cccs1)N1CCN(C/C=C/c2ccccc2)CC1	2.03%	–
c1ccc2c(c1)NCC1CCCN21 (stereo not given)	–	inactive
COc1ccccc1NC(=O)c1oc2ccc(C)cc2c1C	–	inactive
Cc1nnc(-c2cnn(-c3ccccc3)c2N)n1Cc1cccc(C(F)(F)F)c1	4.05%	–
O=[N+]([O-])c1ccc(Cl)c(S(=O)(=O)Nc2cccc(S(=O)(=O)NC3=NCCC3)c2)c1	–	inactive
O=C(NCC1CCCO1)c1cc2ccccc2oc1=O (stereo not given)	–	inactive
CC(C)Oc1ccc(-c2cc(C(=O)NCCN3CCOCC3)c3ccccc3n2)cc1	–	inactive
O=C(Nc1ccccc1C(=O)NCC1CCCO1)c1ccccc1 (stereo not given)	–	inactive

SMILES	inhibition	outcome
CCOC(=O)N1CCC(NC(=O)c2cc3c(C)nc4ccccc4c3o2)CC1	21.6%	–
CCNC(=S)Nc1cccc(S(=O)(=O)NC2=NCCC2)c1	–	inactive
CCOC(=O)N1CCC(NC(=O)c2cc(C(=O)NCc3cccc(Cl)c3)ccc2CO)CC1	1.36%	–
Cc1ccc2cccc(S(=O)(=O)N3CCN(c4ccccc4F)CC3)c2n1	–	inactive
S=C(N/N=C/c1cccs1)NC1CC2CCC1C2 (stereo not given)	–	inactive
CC1=C(C(=O)OC(C)C)C(c2ccc(Br)s2)NC(=O)N1C (stereo not given)	–	inactive
COC(=O)Nc1ccc(C)c2nsnc12	–	inactive
COc1ccccc1Cn1c(-c2ccccc2OC)nc2ccccc21	6.14%	–
CCOc1ccc2nc(SCC(=O)c3cccs3)sc2c1	–	inactive
O=C(Nc1cnn(Cc2ccc(Cl)c(Cl)c2)c1)c1nc2ncccn2n1	–	inactive
CCOC(=O)C1CCN(S(=O)(=O)c2cccc(-c3cn4cccnc4n3)c2)CC1	8.11%	–
CCN(CC)S(=O)(=O)c1ccc(/C=C/C(=O)Nc2ccc(N3CCOCC3)cc2)cc1	5.77%	–
CC(Sc1nnc(C2CC2)n1C)C(=O)Nc1ccc(N2CCOCC2)cc1 (stereo not given)	5.68%	–
O=C1CC(N2CCOCC2)C(=O)N1c1ccc(Cl)cc1 (stereo not given)	–	inactive
Cn1c(-c2ccccc2)cnc1SCC(N)=O	2.03%	–
COc1nc(N(c2ccccc2)c2ccccc2)nc(-n2ccnc2)n1	25.7%	–
C(=N\n1cnnc1)/c1ccc2ncccc2c1	–	inactive
CC(C)OC(=O)CSc1nnc(-c2ccccn2)n1-c1ccccc1	6.76%	–
C/C(CC1CC2=C(CC1(C)C)C(C)(C)CCC2)=N\NC(N)=S (stereo not given)	–	inactive
Cc1ccc(NC(=S)NNc2ncc(C(F)(F)F)cc2Cl)cc1	–	inactive
Cc1nc(NC(=O)COC(=O)CCS(=O)(=O)c2ccccc2Cl)c(Cl)cc1Cl	11.5%	–
O=c1c2cnn(-c3ccccc3Cl)c2ncn1Cc1cccnc1	8.78%	–
